# Measurements taken from the supplement of paper PMC10849652.
# Of roughly 8,800 targets only a part is listed; those with a hit were picked by preference. About 0.5% of all pairs of compound and target were hits. Unmarked numbers belong to inactive results.
# What was measured:
# Test in all cases: log2 fold change, soluble protein after heating vs DMSO (PISA); higher = thermal stabilisation; K562 lysate, 10 uM; active = over 0.2 and 3.5 SD of the protein, either way, in both replicates (recomputed)
# [1] = compound: NCC(=O)Nc1ccc(-n2nc(C(F)(F)F)cc2-c2ccc3c(ccc4ccccc43)c2)cc1
# How it was run: (§1)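 K562 pellets were dounce-homogenised in PBS pH 7.4 containing 1 mM MgCl2, and the crude extract, at 1 mg/mL protein, was exposed to 10 μM compound for 30 min. Aliquots were heated for 3 min across 48°C-58°C, pooled, brought to 0.5% NP-40 at 4°C and spun at 21,000xg for 90 min, with the supernatant taken as soluble protein. TMTpro 16plex LC-MS/MS with equalised channel sums quantified that protein. Values are log-two fold changes in thermal stability relative to solvent controls, taken from duplicates.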
# vorinostat = compound: O=C(CCCCCCC(=O)Nc1ccccc1)NO [vorinostat]
# How it was run: as §1
# silmitasertib = compound: O=C(O)c1ccc2c(c1)nc(Nc1cccc(Cl)c1)c1ccncc12 [silmitasertib]
# How it was run: as §1
# [2] = compound: O=C1NC(=O)C(c2cnc3ccccn23)=C1c1cn2c3c(cc(F)cc13)CN(C(=O)N1CCCCC1)CC2
# How it was run: as §1
# entospletinib = compound: c1cn2cc(-c3ccc4cn[nH]c4c3)nc(Nc3ccc(N4CCOCC4)cc3)c2n1 [entospletinib]
# How it was run: as §1
# Sequence of UniProt Q53S58 (Q53S58 whole entry, looked up): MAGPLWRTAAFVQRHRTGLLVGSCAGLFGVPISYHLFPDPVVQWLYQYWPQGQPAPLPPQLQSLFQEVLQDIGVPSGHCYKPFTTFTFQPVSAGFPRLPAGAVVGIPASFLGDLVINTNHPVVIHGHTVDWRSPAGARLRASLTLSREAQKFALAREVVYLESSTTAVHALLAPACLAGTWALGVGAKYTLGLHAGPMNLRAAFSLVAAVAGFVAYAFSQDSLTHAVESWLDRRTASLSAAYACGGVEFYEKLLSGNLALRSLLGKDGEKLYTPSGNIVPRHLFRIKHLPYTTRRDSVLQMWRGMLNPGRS
# Sequence of UniProt Q8IWV7 (Q8IWV7 whole entry, looked up): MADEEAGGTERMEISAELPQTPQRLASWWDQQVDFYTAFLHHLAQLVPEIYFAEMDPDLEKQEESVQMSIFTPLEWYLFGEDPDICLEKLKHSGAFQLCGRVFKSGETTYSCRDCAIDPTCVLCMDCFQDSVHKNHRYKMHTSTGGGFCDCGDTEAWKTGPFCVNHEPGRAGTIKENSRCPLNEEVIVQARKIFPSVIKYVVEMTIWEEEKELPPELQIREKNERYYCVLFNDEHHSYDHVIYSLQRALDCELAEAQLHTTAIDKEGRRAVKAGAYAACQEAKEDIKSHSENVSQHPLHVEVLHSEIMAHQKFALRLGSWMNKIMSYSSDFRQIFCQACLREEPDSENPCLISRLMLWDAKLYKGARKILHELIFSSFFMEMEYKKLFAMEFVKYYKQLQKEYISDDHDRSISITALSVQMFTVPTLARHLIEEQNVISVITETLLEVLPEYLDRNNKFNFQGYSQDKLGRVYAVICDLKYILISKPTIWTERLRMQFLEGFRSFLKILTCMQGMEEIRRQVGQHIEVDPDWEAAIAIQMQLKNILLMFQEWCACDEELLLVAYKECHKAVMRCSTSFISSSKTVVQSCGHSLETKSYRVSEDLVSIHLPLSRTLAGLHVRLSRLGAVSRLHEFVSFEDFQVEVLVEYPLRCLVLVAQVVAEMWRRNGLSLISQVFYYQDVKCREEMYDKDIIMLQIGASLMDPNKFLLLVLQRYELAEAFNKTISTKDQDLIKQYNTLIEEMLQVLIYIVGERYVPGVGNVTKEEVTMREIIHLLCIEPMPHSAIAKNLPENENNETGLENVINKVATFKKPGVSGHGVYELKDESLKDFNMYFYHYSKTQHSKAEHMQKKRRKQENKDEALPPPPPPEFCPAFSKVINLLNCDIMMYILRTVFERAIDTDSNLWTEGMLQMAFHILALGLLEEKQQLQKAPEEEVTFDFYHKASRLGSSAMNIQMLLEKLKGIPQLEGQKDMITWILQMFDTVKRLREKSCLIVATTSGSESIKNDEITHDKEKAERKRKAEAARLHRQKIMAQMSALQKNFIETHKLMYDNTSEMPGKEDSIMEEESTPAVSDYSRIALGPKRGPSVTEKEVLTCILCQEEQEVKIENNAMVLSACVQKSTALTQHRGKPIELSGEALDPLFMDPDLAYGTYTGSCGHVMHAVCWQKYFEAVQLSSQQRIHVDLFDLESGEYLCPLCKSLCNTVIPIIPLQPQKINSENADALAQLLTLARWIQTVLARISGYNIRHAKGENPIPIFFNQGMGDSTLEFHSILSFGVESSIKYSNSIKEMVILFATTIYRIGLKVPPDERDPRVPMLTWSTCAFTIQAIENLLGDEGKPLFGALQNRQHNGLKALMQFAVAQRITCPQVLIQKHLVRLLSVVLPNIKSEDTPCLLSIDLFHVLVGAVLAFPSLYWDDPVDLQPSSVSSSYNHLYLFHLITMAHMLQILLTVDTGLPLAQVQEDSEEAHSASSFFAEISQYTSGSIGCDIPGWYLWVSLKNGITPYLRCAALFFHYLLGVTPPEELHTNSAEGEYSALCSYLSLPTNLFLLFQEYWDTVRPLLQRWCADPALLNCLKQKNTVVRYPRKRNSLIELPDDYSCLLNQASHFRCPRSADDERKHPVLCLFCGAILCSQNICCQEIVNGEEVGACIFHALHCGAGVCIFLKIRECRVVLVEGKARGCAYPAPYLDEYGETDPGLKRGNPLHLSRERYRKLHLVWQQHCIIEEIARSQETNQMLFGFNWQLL
# Sequence of UniProt Q5T6F2 (Q5T6F2 whole entry, looked up): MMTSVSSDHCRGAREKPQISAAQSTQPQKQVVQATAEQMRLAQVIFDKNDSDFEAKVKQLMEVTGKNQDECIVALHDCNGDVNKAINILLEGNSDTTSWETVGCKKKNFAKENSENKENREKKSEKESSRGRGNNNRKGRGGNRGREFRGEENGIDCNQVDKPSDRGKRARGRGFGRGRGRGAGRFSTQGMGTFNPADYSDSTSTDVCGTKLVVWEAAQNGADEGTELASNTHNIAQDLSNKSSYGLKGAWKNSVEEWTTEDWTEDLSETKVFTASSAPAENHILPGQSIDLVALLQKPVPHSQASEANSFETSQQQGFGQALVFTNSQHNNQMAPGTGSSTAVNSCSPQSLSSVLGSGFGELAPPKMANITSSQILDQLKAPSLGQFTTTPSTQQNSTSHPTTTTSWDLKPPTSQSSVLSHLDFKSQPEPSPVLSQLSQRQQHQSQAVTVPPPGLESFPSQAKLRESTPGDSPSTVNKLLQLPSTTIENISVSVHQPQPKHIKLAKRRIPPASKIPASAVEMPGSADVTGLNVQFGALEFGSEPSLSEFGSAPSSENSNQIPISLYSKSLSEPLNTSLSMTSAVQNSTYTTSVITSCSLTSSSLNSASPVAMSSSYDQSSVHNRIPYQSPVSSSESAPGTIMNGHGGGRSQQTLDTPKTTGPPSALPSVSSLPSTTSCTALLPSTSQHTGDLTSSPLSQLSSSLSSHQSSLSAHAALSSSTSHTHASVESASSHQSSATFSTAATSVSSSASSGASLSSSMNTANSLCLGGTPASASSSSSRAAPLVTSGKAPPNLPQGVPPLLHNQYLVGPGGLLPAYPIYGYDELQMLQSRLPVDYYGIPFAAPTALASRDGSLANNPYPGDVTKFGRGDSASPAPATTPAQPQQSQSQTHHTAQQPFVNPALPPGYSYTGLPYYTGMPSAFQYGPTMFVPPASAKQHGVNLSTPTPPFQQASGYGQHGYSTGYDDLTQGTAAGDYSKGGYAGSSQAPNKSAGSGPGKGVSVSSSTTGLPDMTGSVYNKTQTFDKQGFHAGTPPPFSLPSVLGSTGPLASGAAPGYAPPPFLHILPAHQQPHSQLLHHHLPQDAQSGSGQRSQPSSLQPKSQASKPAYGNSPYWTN
# Sequence of UniProt Q9Y4P3 (Q9Y4P3 whole entry, looked up): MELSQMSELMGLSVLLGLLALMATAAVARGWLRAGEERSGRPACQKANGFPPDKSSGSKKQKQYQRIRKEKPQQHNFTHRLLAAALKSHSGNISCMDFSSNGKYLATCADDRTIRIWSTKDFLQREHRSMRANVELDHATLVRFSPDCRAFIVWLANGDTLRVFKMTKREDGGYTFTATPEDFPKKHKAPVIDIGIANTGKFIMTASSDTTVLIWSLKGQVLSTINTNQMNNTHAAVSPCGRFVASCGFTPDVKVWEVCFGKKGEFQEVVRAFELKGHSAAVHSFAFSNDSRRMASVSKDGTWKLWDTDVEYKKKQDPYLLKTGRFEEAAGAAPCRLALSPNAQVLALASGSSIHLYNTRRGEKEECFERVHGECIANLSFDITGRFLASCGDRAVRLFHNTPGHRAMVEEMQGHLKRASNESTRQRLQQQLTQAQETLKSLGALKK
# Sequence of UniProt P15923 (P15923 whole entry, looked up): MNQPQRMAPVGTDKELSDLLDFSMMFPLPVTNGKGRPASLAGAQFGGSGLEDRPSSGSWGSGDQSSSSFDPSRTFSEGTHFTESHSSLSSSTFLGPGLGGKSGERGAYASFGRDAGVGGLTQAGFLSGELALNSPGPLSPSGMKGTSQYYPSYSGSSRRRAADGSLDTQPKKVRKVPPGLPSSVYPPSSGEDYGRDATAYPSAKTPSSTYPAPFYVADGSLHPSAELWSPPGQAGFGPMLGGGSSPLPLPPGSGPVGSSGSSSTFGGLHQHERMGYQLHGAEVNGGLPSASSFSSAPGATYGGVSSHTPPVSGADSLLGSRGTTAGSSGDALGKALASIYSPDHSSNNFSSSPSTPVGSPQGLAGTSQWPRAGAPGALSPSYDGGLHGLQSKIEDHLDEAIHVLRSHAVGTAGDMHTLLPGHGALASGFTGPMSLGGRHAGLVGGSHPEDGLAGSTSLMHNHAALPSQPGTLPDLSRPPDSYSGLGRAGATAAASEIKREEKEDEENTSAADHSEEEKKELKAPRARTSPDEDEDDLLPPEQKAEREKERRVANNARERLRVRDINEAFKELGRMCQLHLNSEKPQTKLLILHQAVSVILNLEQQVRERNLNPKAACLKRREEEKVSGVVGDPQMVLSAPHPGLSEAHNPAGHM
# Sequence of UniProt Q5BVD1 (Q5BVD1 whole entry, looked up): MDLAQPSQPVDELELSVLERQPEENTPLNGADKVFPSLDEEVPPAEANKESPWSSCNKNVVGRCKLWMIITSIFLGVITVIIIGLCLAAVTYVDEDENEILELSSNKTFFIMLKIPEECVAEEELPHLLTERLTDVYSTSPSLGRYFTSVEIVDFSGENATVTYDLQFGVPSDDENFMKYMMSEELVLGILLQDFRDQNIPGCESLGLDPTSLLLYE
# Sequence of UniProt P67936 (P67936 whole entry, looked up): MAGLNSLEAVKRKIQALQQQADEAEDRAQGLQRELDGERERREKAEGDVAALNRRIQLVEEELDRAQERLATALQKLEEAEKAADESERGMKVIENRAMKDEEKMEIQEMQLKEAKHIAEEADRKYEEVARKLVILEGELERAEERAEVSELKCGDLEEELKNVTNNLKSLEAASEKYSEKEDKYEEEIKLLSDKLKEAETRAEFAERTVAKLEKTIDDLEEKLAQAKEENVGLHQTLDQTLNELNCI
# Sequence of UniProt Q6IPR3 (Q6IPR3 whole entry, looked up): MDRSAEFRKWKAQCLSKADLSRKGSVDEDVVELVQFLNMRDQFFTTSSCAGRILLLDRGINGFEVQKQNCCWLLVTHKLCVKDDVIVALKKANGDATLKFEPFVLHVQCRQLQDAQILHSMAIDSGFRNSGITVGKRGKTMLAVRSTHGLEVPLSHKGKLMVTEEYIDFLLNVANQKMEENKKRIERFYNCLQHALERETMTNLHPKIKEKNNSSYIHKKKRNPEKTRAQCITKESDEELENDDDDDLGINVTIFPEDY
Target,log2 fold change [1],log2 fold change (vorinostat),log2 fold change (silmitasertib),log2 fold change [2],log2 fold change (entospletinib)
TPM4 (UniProt P67936),-0.001,0.166,-0.018,-0.023,0.048
TUBB4A (UniProt M0QYM7),0.128,-0.431,0.01,-0.062,0.032
TTLL12 (UniProt Q14166),-0.021,-0.426 (active),0.092,0.02,0.049
UBE3C (UniProt Q15386),-0.009,-0.479 (active),-0.001,0,0.05
UBR1 (UniProt Q8IWV7),-0.04,-0.239 (active),0.025,0.008,-0.024
TTMP isoform 3 (UniProt Q5BVD1),0.253,0.191,-0.074,0.167,-0.032
TTI1 (UniProt O43156),-0.037,-0.452 (active),0.089,-0.019,-0.017
TYW3 (UniProt Q6IPR3),0.036,-0.694 (active),0,-0.042,-0.001
TRMT2A (UniProt Q8IZ69),-0.012,-0.366 (active),0.034,-0.007,0.002
TBL2 (UniProt Q9Y4P3),-0.035,-0.292 (active),-0.007,-0.035,0.02
TTLL12 (UniProt V9GY16),0.115,0.076,-0.298,0.035,0.103
THEMIS2 (UniProt Q5TEJ8),-0.029,-0.315 (active),0.069,0.059,-0.007
TNPO3 (UniProt Q9Y5L0),0.017,-0.317 (active),0.015,0.009,0.022
UBAP2L isoform 5 (UniProt Q14157),0.013,0.126,-0.037,-0.018,-0.042
TUBB2A (UniProt Q13885),0.034,-0.759 (active),0.016,-0.004,-0.012
TCF3 (UniProt P15923),-0.007,-0.141,-0.031,0,-0.03
TUBGCP2 isoform 4 (UniProt Q9BSJ2),0.03,-0.32 (active),0.051,0.046,0.042
TOE1 (UniProt Q96GM8),-0.003,-0.359 (active),0.041,0.002,0.043
UBAP2 (UniProt Q5T6F2),0.031,0.03,-0.007,0,-0.013
TMEM177 (UniProt Q53S58),-0.183,-0.012,-0.035,0.034,0.005
TMC1 (UniProt Q8TDI8),0.015,-0.121,0.02,-0.337,0.012
TLE3 isoform 4 (UniProt Q04726),0.011,0.047,-0.052,-0.018,-0.009
TBC1D20 isoform 3 (UniProt Q96BZ9),-0.118,0.088,-0.013,0.058,0.02
TUBB4B (UniProt P68371),0.014,-0.712 (active),0.024,-0.001,0.005
